PubChem BioAssay (EPA / NIEHS)
Calls of active or inactive are those of the source. How the source made its calls: active means hit-call score of the fitted dose curve at least 0.9, where 1 is the maximum; inactive means score below 0.9.

What was measured:
Settings in all cases: mRNA level, 48 h; actives raise or lower the signal
[1] = read-out: growth arrest and DNA damage 45 (GADD45G), GADD45G (gene 10912); assay: LTEA_HepaRG_GADD45G: Life Technologies and Expression Analysis (LTEA) Assay for growth arrest and DNA damage 45 (GADD45G) using HepaRG (AID 2283499)
Method in brief: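 Gain or loss of GADD45G mRNA, quantified by TaqMan qRT-PCR against three housekeeping genes, is fitted in both directions relative to 0.5% DMSO. Human HepaRG cultures receive test chemical for 48 h at up to 100 uM.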

[2] = read-out: Glutamate-cysteine ligase regulatory (GCLM), GCLM (gene 2730); assay: LTEA_HepaRG_GCLM: Life Technologies and Expression Analysis (LTEA) Assay for Glutamate-cysteine ligase regulatory (GCLM) using HepaRG (AID 2283500)
Method in brief: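 Differentiated HepaRG cells exposed 48 h in serum-free induction medium to eight half-log concentrations up to 100 uM (0.5% DMSO). GCLM mRNA by TaqMan qRT-PCR, normalized to ACTB, GAPDH and POLR2A; bidirectional fit versus DMSO.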

[3] = read-out: Glutathione S-transferase M3 (GSTM3), GSTM3 (gene 2947); assay: LTEA_HepaRG_GSTM3: Life Technologies and Expression Analysis (LTEA) Assay for Glutathione S-transferase M3 (GSTM3) using HepaRG (AID 2283501)
Method in brief: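 HepaRG, plated 48 h, then serum-free induction medium; test chemical 48 h, duplicate; 100 uM top, half-log x8, 0.5% DMSO. Read-out: GSTM3 mRNA (TaqMan qRT-PCR, Fluidigm array). Bidirectional fit vs DMSO.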

[4] = read-out: Heat shock 70 kDa protein 1 (HSPA1A), gene 3303; assay: LTEA_HepaRG_HSPA1A: Life Technologies and Expression Analysis (LTEA) Assay for Heat shock 70 kDa protein 1 (HSPA1A) using HepaRG (AID 2283502)
Method in brief: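 Human HepaRG cells in serum-free induction medium were exposed in duplicate for 48 h to 8 half-log concentrations, highest 100 uM, in 0.5% DMSO. HSPA1A mRNA read by TaqMan qRT-PCR, normalized to ACTB, GAPDH, POLR2A, fitted bidirectionally against DMSO.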

[5] = read-out: Hypoxia-inducible factor 1-alpha (Homo sapiens) (UniProt Q16665); assay: LTEA_HepaRG_HIF1A: Life Technologies and Expression Analysis (LTEA) Assay for Hypoxia-inducible factor 1 (HIF1A) Trancription factor using HepaRG (AID 2283503)
Method in brief: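 Differentiated HepaRG cells in serum-free induction medium exposed 48 h, in duplicate, to 8-point half-log series from 100 uM in 0.5% DMSO. HIF1A mRNA measured by TaqMan qRT-PCR, normalized to ACTB/GAPDH/POLR2A, fitted bidirectionally versus DMSO.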

[6] = read-out: 3-Hydroxy-3-Methylglutaryl-CoA Synthase 2 (HMGCS2), HMGCS2 (gene 3158); assay: LTEA_HepaRG_HMGCS2: Life Technologies and Expression Analysis (LTEA) Assay for 3-Hydroxy-3-Methylglutaryl-CoA Synthase 2 (HMGCS2) using HepaRG (AID 2283504)
Method in brief: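 HepaRG, plated 48 h then switched to serum-free induction media; cmpd 8-pt, max 100 uM, 1/2-log, 0.5% DMSO, n=2, 48 h. HMGCS2 mRNA by Fluidigm TaqMan qRT-PCR, ACTB/GAPDH/POLR2A norm; bidirectional fit vs DMSO.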

HGF (gene 3082) = assay: LTEA_HepaRG_HGF: Life Technologies and Expression Analysis (LTEA) Assay for Hepatocyte Growth Facto (HGF) using HepaRG (AID 2283505)
Method in brief: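 Read-out is HGF transcript level by qRT-PCR, normalized to three housekeeping genes, fitted bidirectionally against 0.5% DMSO vehicle. Human HepaRG cells received test chemicals for 48 h at up to 100 uM.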

[7] = read-out: Insulin Like Growth Factor 1 (IGF1), IGF1 (gene 3479); assay: LTEA_HepaRG_IGF1: Life Technologies and Expression Analysis (LTEA) Assay for Insulin Like Growth Factor 1 (IGF1) using HepaRG (AID 2283506)
Method in brief: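 Differentiated HepaRG cells in serum-free induction medium, exposed 48 h in duplicate to 8 half-log concentrations up to 100 uM in 0.5% DMSO. IGF1 mRNA by Fluidigm qRT-PCR, normalised to ACTB, GAPDH and POLR2A.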

[8] = read-out: Intercellular Adhesion Molecule 1 (ICAM1), ICAM1 (gene 3383); assay: LTEA_HepaRG_ICAM1: Life Technologies and Expression Analysis (LTEA) Assay for Intercellular Adhesion Molecule 1 (ICAM1) using HepaRG (AID 2283507)
Method in brief: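 Readout is qRT-PCR mRNA level, normalized to three housekeeping genes and fitted bidirectionally against 0.5% DMSO vehicle. Human HepaRG cultures received compound for 48 h, top concentration 100 uM with half-log dilutions.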

[9] = read-out: Insulin-like growth factor-binding protein 1 (IGFBP1), IGFBP1 (gene 3484); assay: LTEA_HepaRG_IGFBP1: Life Technologies and Expression Analysis (LTEA) Assay for Insulin-like growth factor-binding protein 1 (IGFBP1) using HepaRG (AID 2283508)
Method in brief: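 Thawed HepaRG cells are plated for 48 h, switched to serum-free induction medium, then dosed in duplicate for another 48 h (100 uM top, half-log steps). Lysates in RLT go to qRT-PCR, and gain or loss of signal is fitted relative to vehicle.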

Measured: AC50

Sequence of Hypoxia-inducible factor 1-alpha (Homo sapiens) (Q16665 whole entry, looked up): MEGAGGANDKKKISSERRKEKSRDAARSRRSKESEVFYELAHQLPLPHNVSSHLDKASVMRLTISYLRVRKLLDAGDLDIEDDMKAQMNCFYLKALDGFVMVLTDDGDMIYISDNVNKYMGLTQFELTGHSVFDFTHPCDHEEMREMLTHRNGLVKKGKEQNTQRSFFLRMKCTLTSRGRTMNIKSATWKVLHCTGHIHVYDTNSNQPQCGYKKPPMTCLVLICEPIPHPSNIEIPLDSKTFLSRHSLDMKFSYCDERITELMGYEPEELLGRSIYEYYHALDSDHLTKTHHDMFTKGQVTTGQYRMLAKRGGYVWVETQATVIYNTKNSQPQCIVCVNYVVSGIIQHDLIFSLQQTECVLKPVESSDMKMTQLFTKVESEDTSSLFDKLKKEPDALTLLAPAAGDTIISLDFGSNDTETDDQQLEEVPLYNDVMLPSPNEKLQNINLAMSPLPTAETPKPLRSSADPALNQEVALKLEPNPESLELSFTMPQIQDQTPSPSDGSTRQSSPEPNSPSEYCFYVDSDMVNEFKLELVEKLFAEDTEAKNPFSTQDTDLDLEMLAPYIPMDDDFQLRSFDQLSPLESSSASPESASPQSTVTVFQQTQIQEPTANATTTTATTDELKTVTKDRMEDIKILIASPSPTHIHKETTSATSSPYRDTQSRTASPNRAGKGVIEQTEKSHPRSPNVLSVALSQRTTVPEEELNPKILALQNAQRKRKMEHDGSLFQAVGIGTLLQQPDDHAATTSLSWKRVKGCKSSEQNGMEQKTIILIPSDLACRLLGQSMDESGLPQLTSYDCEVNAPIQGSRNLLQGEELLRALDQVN

C1=CCCC=CCCC=CCC1
inactive: all assays above

O=C(O)c1cccc(N(Cc2cccnc2)c2ccc(OC(F)F)c(OC(F)F)c2)c1
inactive: all assays above

CC(C)CC(C)(O)C#CC(C)(O)CC(C)C (stereo not given)
inactive: all assays above

COC(=O)c1c(Cl)c(Cl)c(C(=O)OC)c(Cl)c1Cl
inactive: all assays above

CC[C@H]1CC[C@H](NCc2cc3c(cc2OC)[C@H]2C[C@H]2C(=O)N3C)[C@H](c2ccccc2)N1
active: [1] 50 µM
inactive: all other assays above

Nc1cccc(N)c1
inactive: all assays above

O=C(OC[C@H]1O[C@@H](OC(=O)c2cc(O)c(O)c(OC(=O)c3cc(O)c(O)c(O)c3)c2)[C@H](OC(=O)c2cc(O)c(O)c(OC(=O)c3cc(O)c(O)c(O)c3)c2)[C@@H](OC(=O)c2cc(O)c(O)c(OC(=O)c3cc(O)c(O)c(O)c3)c2)[C@@H]1OC(=O)c1cc(O)c(O)c(OC(=O)c2cc(O)c(O)c(O)c2)c1)c1cc(O)c(O)c(OC(=O)c2cc(O)c(O)c(O)c2)c1
inactive: [3] | [4] | [5] | [7]
active: [1] 25.6 µM | [2] 15.2 µM | [6] 9.74 µM | HGF (gene 3082) 15.2 µM | [8] 6.76 µM | [9] 9.51 µM

CC(C)=CCCC(C)=CC=O
inactive: all assays above

CCOC(=O)COc1ccc2c(c1)CC(NCC(O)c1cccc(Cl)c1)CC2 (stereo not given)
inactive: all assays above

O=P(OC(CCl)CCl)(OC(CCl)CCl)OC(CCl)CCl
inactive: [3] | [4] | [5] | HGF (gene 3082)
active: [1] 94.3 µM | [2] 83.9 µM | [6] 72.8 µM | [7] 50 µM | [8] 84.1 µM | [9] 62.7 µM

CCCC(=O)OCC
inactive: all assays above

O=C(O)CCN(C1(C(=O)NO)CCCC1)S(=O)(=O)c1ccc(Oc2ccc(F)cc2)cc1
inactive: all assays above

Cc1[nH]cnc1C[C@H]1CCc2c(C)c3ccccc3n2C1=O
inactive: [2] | [3]
active: [1] 81.1 µM | [4] 56.9 µM | [5] 24.3 µM | [6] 23.8 µM | HGF (gene 3082) 10.2 µM | [7] 17.8 µM | [8] 35.9 µM | [9] 37.2 µM

CCc1cc(SCc2sc(-c3ccc(C(F)(F)F)cc3)nc2CN2CCN(c3ccc(OC)cc3)CC2)ccc1OCC(=O)O
inactive: [3]
active: [1] 91.2 µM | [2] 26.5 µM | [4] 89.4 µM | [5] 91.1 µM | [6] 77.1 µM | HGF (gene 3082) 7.66 µM | [7] 73.8 µM | [8] 92.9 µM | [9] 88.6 µM

CN(C)c1ccc(Cc2ccc(N(C)C)cc2)cc1
active: [1] 50 µM | [6] 88.4 µM | [7] 79.2 µM
inactive: all other assays above

COC(=O)c1ccccc1O
inactive: all assays above

CCCCC(CC)COC(=O)c1ccc(C(=O)OCC(CC)CCCC)cc1 (stereo not given)
inactive: all assays above

Cc1c(-c2cccnc2)c2ccccc2n1CCCCC(=O)O
inactive: all assays above

CCNc1ccccc1
inactive: all assays above

CCCCC(CC)COC(=O)CCCCCCCCC(=O)OCC(CC)CCCC (stereo not given)
inactive: all assays above

COc1ccc(-n2nc(C(F)F)cc2-c2ccc(S(C)=O)cc2)cc1 (stereo not given)
active: [4] 43.5 µM
inactive: all other assays above
